# Inconclusive results are not listed. Active and inactive are the calls of the source. How the source made its calls: active means hit-call score of the fitted dose curve at least 0.9, where 1 is the maximum; inconclusive means response in the unintended direction; inactive means score below 0.9.
# Molecular target: Oxysterols receptor LXR-alpha (Homo sapiens) (UniProt Q13133)
# Assay: ATG_LXRa_TRANS: Attagene TRANS-FACTORIAL HepG2 Assay for human Liver X Receptor alpha (LXRa) (AID 2282980)
# Conditions: HepG2 Attagene TRANS reporter, LXRa transactivation
# Method: ATG_TRANS is a cell-based, multiplexed-readout assay that uses HepG2, a human liver cell line, with measurements taken at 24 hours after chemical dosing in a 24-well plate.ATG_LXRa_TRANS is one of 30 assay component(s) measured or calculated from the ATG_TRANS assay. It is designed to make measurements of mRNA induction, a form of inducible reporter, as detected with fluorescence intensity signals by Reverse transcription polymerase chain reaction (RT-PCR) and Capillary electrophoresis technology.Data from the assay component ATG_LXRa_TRANS was analyzed into 1 assay endpoint. This assay endpoint, ATG_LXRa_TRANS, was analyzed in the positive analysis fitting direction relative to DMSO as the negative control and baseline of activity. Using a type of inducible reporter, measures of mRNA for gain-of-signal activity can be used to understand the reporter gene at the transcription factor-level as they relate to the gene NR1H3. Furthermore, this assay endpoint can be referred to as a primary readout, because this assay has produced multiple assay endpoints where this one serves a reporter gene function. To generalize the intended target to other relatable targets, this assay endpoint is annotated to the nuclear receptor intended target family, where the subfamily is non-steroidal.
# Human liver HepG2 cells are transiently transfected with multiple reporter transcription units (MRTUs) in 6-well plates using FuGene 6 reagent (Roche; 3 ml FuGene/1 mg DNA). The MRTU constructs are regulated by a cis-regulating element (promoter). […] A major difference between the CIS and TRANS system is that in CIS activities of endogenous TFs are measured, whereas the TRANS assay evaluates changes in activities of exogenous, chimeric NR-Gal4 proteins. […] At the end of 24 hour incubation, total RNA was isolated using TriZol reagent (Invitrogen). The isolated RNA is then reverse-transcribed using oligo(dT) primer and Mo-MLV reverse transcriptase (Invitrogen) with DNAse I (Ambion) treatment for 30 min. The one-tenth of the produced cDNA was amplified by PCR using Taq DNA polymerase (Invitrogen) and two reporter sequence-specific primers. The PCR products were fluorescently labeled by primer extension with 6-arboxyfluorescein (6-FAM) 5'-labeled reporter sequence-specific primer (2 min at 95 C, 20 s at 68 C and 10 min at 72 C) and these products were digested with 5U of HpaI (New England Biolabs) for 2h at 37 C. The fragments were purified using Qiaquick PCR columns (Qiagen), analyzed on an ABI 3130xL genetic analyzer (Applied Biosystems) with peak positions identified by using a set of X-rhodamine (ROX)-labeled MapMarker1000 molecular weight standards (BioVentures). The raw capillary electrophoresis data was processed using Attagraph software (Attagene).
# Chain of Oxysterols receptor LXR-alpha (Homo sapiens) (Q13133 whole entry, looked up): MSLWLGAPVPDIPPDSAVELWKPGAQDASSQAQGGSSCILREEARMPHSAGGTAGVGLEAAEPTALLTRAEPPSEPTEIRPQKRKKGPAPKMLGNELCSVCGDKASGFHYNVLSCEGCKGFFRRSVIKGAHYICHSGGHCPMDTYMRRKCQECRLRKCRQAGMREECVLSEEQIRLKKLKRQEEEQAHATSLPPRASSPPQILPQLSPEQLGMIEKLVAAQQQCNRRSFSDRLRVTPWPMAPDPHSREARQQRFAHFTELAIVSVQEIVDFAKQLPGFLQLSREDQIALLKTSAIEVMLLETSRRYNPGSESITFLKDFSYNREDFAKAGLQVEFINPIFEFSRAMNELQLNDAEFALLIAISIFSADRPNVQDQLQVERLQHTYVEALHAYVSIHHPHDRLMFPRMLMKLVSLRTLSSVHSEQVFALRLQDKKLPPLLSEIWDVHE
row,SMILES,outcome
1,CCC(=O)OC(C)(C)C1CC=C(C)CC1 (stereo not given),inactive
2,NC(=O)NC(N)=O,inactive
3,CC(CCO)CC(C)(C)C (stereo not given),inactive
4,CC(=O)OCC=C(C)CCC=C(C)CCC=C(C)C,inactive
5,CC1=CC[C@@H]2C[C@H]1C2(C)C,inactive
6,O=C(O)C1=NN(c2ccc(S(=O)(=O)O)cc2)C(=O)C1,inactive
7,OC[C@H]1O[C@@H](O[C@H]2[C@H](O)[C@@H](O)[C@H](O)O[C@@H]2CO)[C@H](O)[C@@H](O)[C@H]1O,inactive
8,CCCC(O)C(CC)CO (stereo not given),inactive
9,O=C1OC2(c3ccc(O)cc3Oc3cc(O)ccc32)c2ccccc21,inactive
10,CC(=O)c1ccc(O)cc1,inactive
11,CC1=CC(O)CC(C)(C)C1 (stereo not given),inactive
12,CC1(C)CC(=O)CC(C)(C)N1,inactive
13,CCCCCCCCCCOC(=O)c1ccccc1C(=O)OCCCCCCCC,inactive
14,C1=COCCC1,inactive
15,C=CCCCCCCCCC(=O)OCC,inactive
16,CCOc1ccc(NC(C)=O)cc1,inactive
17,CC(C)CCCC(C)(C)O,inactive
18,CCO[Si](CCC#N)(OCC)OCC,inactive
19,CC(=O)OC(C)(C)C1CC=C(C)CC1 (stereo not given),inactive
20,CC1COC(=O)O1 (stereo not given),inactive

row,SMILES,outcome
1,C#C[C@]1(O)CC[C@H]2[C@@H]3CCc4cc(O)ccc4[C@H]3CC[C@@]21C,inactive
2,CCCCCCCCCO,inactive
3,Cc1cc(O)c2c(c1)C(=O)c1cc(O)cc(O)c1C2=O,inactive
4,O=S1(=O)CC(Cl)(Cl)C(Cl)(Cl)C1,inactive
5,O=S1(=O)CC=CC1,inactive
6,CC=CC(=O)C1=C(C)C=CCC1(C)C,inactive
7,COc1ccc(N)c(C)c1,inactive
8,O=c1cc[nH]cc1,inactive
9,[Cl][Dy]([Cl])[Cl],inactive
10,CC(=O)CCC(=O)O,inactive
11,COc1ccc(OC)cc1,inactive
12,CC(C)C(=O)c1ccccc1,inactive
13,CCCCCCC(O)CCOC(C)=O (stereo not given),inactive
14,CCCCN(CCCC)CCCCCCN(CCCC)CCCC,inactive
15,CCCCOCC(C)OCC(C)O (stereo not given),inactive
16,COc1ccc2[nH]cc(CCNC(C)=O)c2c1,inactive
17,Nc1ccn([C@H]2CC[C@@H](CO)O2)c(=O)n1,inactive
18,CCCOC(=O)CC,inactive
19,CN(C)C,inactive
20,CC(C)(C)c1cc(CCC(=O)OCCSCCOC(=O)CCc2cc(C(C)(C)C)c(O)c(C(C)(C)C)c2)cc(C(C)(C)C)c1O,inactive

# From PubChem BioAssay (EPA / NIEHS)
